For some of these results: Results with a measured potency or affinity are listed apart. Activity calls are given as the source filed them. Unless noted, how the calls were made is not given here.
Tests used:
[1] = antimalarial activity against Dd2 strain (AID 2302;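 active means growth inhibition above 50% at the single 2 µM test dose, taken to imply half-maximal potency below 2 µM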;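 further: 0% = DMSO untreated growth and 100% = chloroquine plus artemisinin killed control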); settings: P. falciparum Dd2 in RBCs, LDH growth readout, 72 h; at 2 µM; stronger effect = higher value
[2] = human hepatoma cell viability loss – ATP luminescence, cytotoxicity control for P. falciparum antimalarial project, primary screen (AID 2303;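 active means inhibition above 50%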;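 further: 0% = DMSO wells and 100% = digitonin-killed cells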); settings: HepG2 viability, 24-48 h, at 10 µM, stronger effect = higher value
[3] = molecular target: L-lactate dehydrogenase (Plasmodium falciparum (isolate CDC / Honduras)) (UniProt Q27743); assay: PfLDH activity inhibition – cell lysate, 3D7 strain, counter-screen for P. falciparum growth inhibition project (AID 2304);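 further: 0% = vehicle and 100% = reference inhibitor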; settings: P. falciparum 3D7 crude extract, LDH APAD/NBT absorbance; at 2 µM; stronger effect = higher value
[4] = inhibition of 3D7 malaria parasite growth – strain 3D7 (AID 2306);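 further: 0% = DMSO wells and 100% = chloroquine plus artemisinin control wells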; settings: P. falciparum 3D7 erythrocytic growth, LDH absorbance, 72 h; at 2 µM; stronger effect = higher value
[5] = molecular target: Calcium-dependent protein kinase 1 (Plasmodium falciparum (isolate 3D7)) (UniProt P62344); assay: PfCDPK1 kinase inhibitors, biochemical, TCAMS library (AID 1159585; cut-off not given, nearly all actives have IC50 up to about 0.98 µM;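 further: inhibitors leave more ATP so luminescence rises with inhibition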); settings: recombinant PfCDPK1, Kinase-Glo ATP depletion luminescence
[6] = molecular target: Plasmodium falciparum protein kinase 6 (PK6, PF3D7_1337100) (UniProt Q8IDW1); assay: PfPK6 kinase inhibitors, biochemical, TCAMS library (AID 1159586); settings: recombinant PfPK6, Kinase-Glo ATP depletion luminescence
[7] = molecular target: Protein kinase 7 (PK7), Plasmodium falciparum 3D7 (PF3D7_0213400) (UniProt Q7YTF7); assay: inhibition of Plasmodium PK7 catalytic activity – biochemical, TCAMS antimalarial set, Kinase-Glo luminescence (AID 1159587); settings: recombinant PfPK7, Kinase-Glo ATP depletion luminescence
[8] = molecular target: Calcium-dependent protein kinase 4 (Plasmodium falciparum (isolate 3D7)) (UniProt Q8IBS5); assay: PfCDPK4 kinase inhibitors, biochemical, TCAMS library (AID 1159588; cut-off not given, nearly all actives have IC50 up to about 0.91 µM); settings: recombinant PfCDPK4, Kinase-Glo ATP depletion luminescence
Calcium-dependent protein kinase 4 (Plasmodium falciparum (isolate 3D7)), sequence (Q8IBS5 whole entry, looked up): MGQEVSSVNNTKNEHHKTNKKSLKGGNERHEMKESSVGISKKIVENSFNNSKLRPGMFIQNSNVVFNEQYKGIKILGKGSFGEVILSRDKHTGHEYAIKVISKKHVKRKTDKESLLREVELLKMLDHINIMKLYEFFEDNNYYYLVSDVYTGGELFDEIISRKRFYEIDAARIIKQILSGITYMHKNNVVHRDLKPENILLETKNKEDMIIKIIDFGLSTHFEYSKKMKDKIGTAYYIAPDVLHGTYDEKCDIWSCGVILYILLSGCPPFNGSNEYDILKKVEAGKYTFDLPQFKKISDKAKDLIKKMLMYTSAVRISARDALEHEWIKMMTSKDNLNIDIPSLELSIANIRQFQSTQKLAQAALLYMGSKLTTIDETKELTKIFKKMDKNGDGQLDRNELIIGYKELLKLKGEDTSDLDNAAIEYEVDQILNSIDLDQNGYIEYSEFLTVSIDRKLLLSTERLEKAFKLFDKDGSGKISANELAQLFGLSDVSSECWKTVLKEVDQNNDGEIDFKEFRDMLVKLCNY

L-lactate dehydrogenase (Plasmodium falciparum (isolate CDC / Honduras)), sequence (Q27743 whole entry, looked up): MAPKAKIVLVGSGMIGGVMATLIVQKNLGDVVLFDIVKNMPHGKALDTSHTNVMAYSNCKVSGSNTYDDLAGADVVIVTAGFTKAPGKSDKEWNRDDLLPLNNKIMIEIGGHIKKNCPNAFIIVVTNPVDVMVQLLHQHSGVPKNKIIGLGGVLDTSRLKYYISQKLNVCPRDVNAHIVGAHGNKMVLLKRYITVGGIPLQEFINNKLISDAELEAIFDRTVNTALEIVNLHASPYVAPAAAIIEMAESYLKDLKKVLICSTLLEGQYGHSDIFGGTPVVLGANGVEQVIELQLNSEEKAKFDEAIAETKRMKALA
Calcium-dependent protein kinase 1 (Plasmodium falciparum (isolate 3D7)), sequence (P62344 whole entry, looked up): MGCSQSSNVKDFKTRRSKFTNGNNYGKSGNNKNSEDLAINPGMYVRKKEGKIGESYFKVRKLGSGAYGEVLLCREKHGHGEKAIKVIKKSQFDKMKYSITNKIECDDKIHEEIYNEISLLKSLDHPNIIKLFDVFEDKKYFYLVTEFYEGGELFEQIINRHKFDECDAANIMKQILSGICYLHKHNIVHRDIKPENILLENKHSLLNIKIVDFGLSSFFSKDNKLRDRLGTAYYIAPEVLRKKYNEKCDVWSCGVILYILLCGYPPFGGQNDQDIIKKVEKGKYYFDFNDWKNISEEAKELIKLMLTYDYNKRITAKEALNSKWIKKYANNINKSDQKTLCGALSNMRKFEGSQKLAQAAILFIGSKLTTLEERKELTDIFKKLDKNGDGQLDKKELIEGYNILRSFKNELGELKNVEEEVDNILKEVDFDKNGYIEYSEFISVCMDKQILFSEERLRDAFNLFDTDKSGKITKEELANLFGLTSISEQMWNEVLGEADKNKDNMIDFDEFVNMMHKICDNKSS
Plasmodium falciparum protein kinase 6 (PK6, PF3D7_1337100), sequence (Q8IDW1 1-305): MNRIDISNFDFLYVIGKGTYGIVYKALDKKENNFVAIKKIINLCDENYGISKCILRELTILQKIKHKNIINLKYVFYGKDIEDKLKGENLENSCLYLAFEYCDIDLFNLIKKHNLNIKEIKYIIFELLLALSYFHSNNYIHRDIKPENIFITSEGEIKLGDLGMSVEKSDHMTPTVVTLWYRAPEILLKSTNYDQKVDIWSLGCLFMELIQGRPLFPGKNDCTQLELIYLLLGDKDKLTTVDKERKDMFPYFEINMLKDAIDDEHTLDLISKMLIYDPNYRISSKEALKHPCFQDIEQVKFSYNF
Protein kinase 7 (PK7), Plasmodium falciparum 3D7 (PF3D7_0213400), sequence (Q7YTF7 1-343): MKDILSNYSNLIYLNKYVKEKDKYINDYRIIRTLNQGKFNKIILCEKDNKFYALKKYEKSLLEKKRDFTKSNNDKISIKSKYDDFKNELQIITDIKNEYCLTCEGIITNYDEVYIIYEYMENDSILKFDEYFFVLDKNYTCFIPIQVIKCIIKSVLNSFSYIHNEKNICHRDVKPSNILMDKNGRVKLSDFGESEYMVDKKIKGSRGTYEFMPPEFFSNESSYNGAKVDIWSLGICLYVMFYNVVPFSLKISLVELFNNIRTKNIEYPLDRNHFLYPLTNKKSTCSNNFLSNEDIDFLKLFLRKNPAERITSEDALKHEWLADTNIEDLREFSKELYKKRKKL

Cn1c(O)c(N=NC(=S)N2CCOCC2)c2ccccc21
active: growth inhibition [1] 54% | inhibition [2] 57% | growth inhibition [4] 95%
inactive: inhibition [3] 6% | outcome [5] | outcome [6] | outcome [7] | outcome [8]

O=C(CCc1cnc[nH]1)Nc1cccc(-c2cccc(-c3nc4ccc(C(F)(F)F)cc4[nH]3)c2)c1
inactive: inhibition [2] 17% | inhibition [3] 7% | outcome [5] | outcome [6] | outcome [7] | outcome [8]
active: growth inhibition [1] 99% | growth inhibition [4] 101%

CC(C)c1ccc2[nH]c(C(=O)NC3CCC(N4CCCc5ccc(C#N)cc5C4)CC3)cc2c1 (stereo not drawn)
active: growth inhibition [4] 91%
inactive: growth inhibition [1] 27% | inhibition [2] 48% | inhibition [3] -3% | outcome [5] | outcome [6] | outcome [7] | outcome [8]

Cc1cccc(CNc2nc(C)cc(NCCC(=O)NCCOc3ccccc3)n2)c1
inactive: growth inhibition [1] 14% | inhibition [2] 18% | inhibition [3] 0% | outcome [5] | outcome [6] | outcome [7] | outcome [8]
active: growth inhibition [4] 98%

CO/C(=C\C=C\c1cc2cc(Cl)c(Cl)cc2[nH]1)C(=O)NCC(C)(C)CN(C)C
active: growth inhibition [4] 81%
inactive: growth inhibition [1] 27% | inhibition [2] 35% | inhibition [3] 1% | outcome [5] | outcome [6] | outcome [7] | outcome [8]

CNc1ccc(CNCc2cccc(-c3ccc(-c4nc5ccccc5[nH]4)s3)c2)cc1
active: growth inhibition [1] 77% | growth inhibition [4] 100%
inactive: inhibition [2] 15% | inhibition [3] -3% | outcome [5] | outcome [6] | outcome [7] | outcome [8]

CCCc1ccc(NC(=O)c2ccc(CN3CCCN(Cc4cccc(O)c4)CC3)cc2)cc1
active: growth inhibition [1] 63% | inhibition [2] 51% | growth inhibition [4] 101%
inactive: inhibition [3] -1% | outcome [5] | outcome [6] | outcome [7] | outcome [8]

O=S(=O)(NCCN1CCCC1)c1ccc(-c2cccc(CNCc3ccsc3)c2)s1
active: growth inhibition [4] 90%
inactive: growth inhibition [1] 43% | inhibition [2] 42% | inhibition [3] 0% | outcome [5] | outcome [6] | outcome [7] | outcome [8]

CCOc1ccc(C(C)NC(=O)Cc2ccccc2F)cc1OCC (stereo not drawn)
inactive: growth inhibition [1] 44% | inhibition [2] 15% | inhibition [3] 6% | outcome [5] | outcome [6] | outcome [7] | outcome [8]
active: growth inhibition [4] 96%

CS(=O)(=O)CCNCc1nc(-c2ccc3c(=O)[nH]cnc3c2)cs1
inactive: inhibition [3] 0% | outcome [5] | outcome [6] | outcome [7] | outcome [8]
active: growth inhibition [1] 96% | inhibition [2] 81% | growth inhibition [4] 86%

CC1(C)CCC(C)(C)c2c1ccc(C1CCN(CCCCNC(=O)c3ccc(-c4ccc(Cl)cc4)cc3)CC1)c2O
active: growth inhibition [1] 72% | inhibition [2] 100% | growth inhibition [4] 102%
inactive: inhibition [3] -2% | outcome [5] | outcome [6] | outcome [7] | outcome [8]

Cc1cc(C)cc(N2C(N)=NC(N)=NC2(C)C)c1
inactive: growth inhibition [1] 6% | inhibition [3] -4% | outcome [5] | outcome [6] | outcome [7] | outcome [8]
active: inhibition [2] 58% | growth inhibition [4] 93%

Nc1nccc2ccc(-c3cccnc3)cc12
active: growth inhibition [1] 95% | growth inhibition [4] 97%
inactive: inhibition [2] 9% | inhibition [3] 2% | outcome [5] | outcome [6] | outcome [7] | outcome [8]

COc1cccc(CN2CCCN(Cc3cccc(NC(=O)c4ccc(-c5ccccc5)cc4)c3)CC2)c1
active: growth inhibition [4] 86%
inactive: growth inhibition [1] 8% | inhibition [2] 35% | inhibition [3] -1% | outcome [5] | outcome [6] | outcome [7] | outcome [8]

CCOC(=O)c1ccc2nc(-c3ccc(C(=O)NC4CCN(Cc5ccccc5)CC4)s3)[nH]c2c1
active: growth inhibition [1] 95% | growth inhibition [4] 100%
inactive: inhibition [2] 32% | inhibition [3] -2% | outcome [5] | outcome [6] | outcome [7] | outcome [8]

N#Cc1ccc(NC(=NCc2cccnc2)Nc2ccc(-c3ccccc3)cc2)c(O)c1
inactive: growth inhibition [1] 46% | inhibition [2] 2% | inhibition [3] -3% | outcome [5] | outcome [6] | outcome [7] | outcome [8]
active: growth inhibition [4] 101%

O=S(=O)(Nc1cc2c(cc1O)CCNCC2)c1ccc(-c2ccc(Cl)cc2)cc1
inactive: growth inhibition [1] 0% | inhibition [2] 10% | inhibition [3] 3% | outcome [5] | outcome [6] | outcome [7] | outcome [8]
active: growth inhibition [4] 99%

Cc1cccc2[nH]c(-c3cccc(-c4ccc(NC(=O)C(C)CN(C)C)cc4)c3)nc12 (stereo not drawn)
active: growth inhibition [1] 100% | growth inhibition [4] 101%
inactive: inhibition [2] 29% | inhibition [3] -3% | outcome [5] | outcome [6] | outcome [7] | outcome [8]

Cc1cc(=O)[nH]c(/N=C(/N)NOCc2ccccc2)n1
active: growth inhibition [4] 101%
inactive: growth inhibition [1] 1% | inhibition [2] 0% | inhibition [3] 0% | outcome [5] | outcome [6] | outcome [7] | outcome [8]

COc1ccc(CCOc2c(C)nc(N)nc2N)cc1OC
active: inhibition [2] 66% | growth inhibition [4] 96%
inactive: growth inhibition [1] 22% | inhibition [3] 4% | outcome [5] | outcome [6] | outcome [7] | outcome [8]

COc1ccc(C2CCN(CCCCNC(=O)c3ccc(NC(=O)c4ccc(Cl)cc4)cc3)CC2)c(OC)c1
active: growth inhibition [1] 95% | growth inhibition [4] 101%
inactive: inhibition [2] 32% | inhibition [3] 0% | outcome [5] | outcome [6] | outcome [7] | outcome [8]

O=C(CNCC1CCCCC1)Nc1cc(C(F)(F)F)ccc1Cl
inactive: inhibition [2] 1% | inhibition [3] 2% | outcome [5] | outcome [6] | outcome [7] | outcome [8]
active: growth inhibition [1] 67% | growth inhibition [4] 86%

COc1cccc(C2=CC(C)(C)Oc3cc(OCCN(C)C)ccc32)c1
inactive: inhibition [3] -4% | outcome [5] | outcome [6] | outcome [7] | outcome [8]
active: growth inhibition [1] 96% | inhibition [2] 57% | growth inhibition [4] 97%

CC(C)c1ccc(NC(=O)c2cccc(CN3CCCN(CC4CCCCC4)CC3)c2)cc1
active: growth inhibition [1] 59% | inhibition [2] 62% | growth inhibition [4] 85%
inactive: inhibition [3] 2% | outcome [5] | outcome [6] | outcome [7] | outcome [8]

O=C1COC2(CN1C1CCN(Cc3ccc(O)c(Cl)c3)C1)c1ccccc1-c1ccccc12 (stereo not drawn)
active: growth inhibition [1] 63% | growth inhibition [4] 93%
inactive: inhibition [2] 5% | inhibition [3] 3% | outcome [5] | outcome [6] | outcome [7] | outcome [8]

CS(=O)(=O)c1cccc(-c2cnc3[nH]cc(-c4ccc(C(=O)O)cc4)c3c2)c1
inactive: inhibition [2] 6% | inhibition [3] -2% | outcome [5] | outcome [6] | outcome [7] | outcome [8]
active: growth inhibition [1] 100% | growth inhibition [4] 99%

COc1ccccc1C1CC(c2ccc(Br)cc2)=NN1C(=O)c1ccccc1 (stereo not drawn)
inactive: inhibition [2] 12% | inhibition [3] -6% | outcome [5] | outcome [6] | outcome [7] | outcome [8]
active: growth inhibition [1] 59% | growth inhibition [4] 85%

O=[N+]([O-])c1ccccc1C=NNc1c2c(nc3ccccc13)CCCC2
inactive: inhibition [2] -2% | inhibition [3] -3% | outcome [5] | outcome [6] | outcome [7] | outcome [8]
active: growth inhibition [1] 99% | growth inhibition [4] 97%

CN(c1ccc(F)cc1)S(=O)(=O)c1ccc(Cl)c(C(=O)Nc2cccc(C#N)c2)c1
active: growth inhibition [1] 58% | growth inhibition [4] 95%
inactive: inhibition [2] 5% | inhibition [3] -4% | outcome [5] | outcome [6] | outcome [7] | outcome [8]

Nc1nccc2ccc(-c3cccc(OCc4ccccc4)c3)cc12
active: growth inhibition [1] 81% | growth inhibition [4] 101%
inactive: inhibition [2] 47% | inhibition [3] 5% | outcome [5] | outcome [6] | outcome [7] | outcome [8]

Cc1ccc(-n2c(Sc3ncnc4sccc34)nnc2N2CCCC2)cc1
active: growth inhibition [1] 100% | growth inhibition [4] 99%
inactive: inhibition [2] 0% | inhibition [3] -3% | outcome [5] | outcome [6] | outcome [7] | outcome [8]

O=C(Nc1ccc(Cl)cc1)c1ccc(CN2CCCN(Cc3ccc(F)cc3)CC2)cc1
inactive: growth inhibition [1] 8% | inhibition [2] 48% | inhibition [3] 6% | outcome [5] | outcome [6] | outcome [7] | outcome [8]
active: growth inhibition [4] 91%

O=C(Cn1c(CCc2cccc(F)c2F)nc(=O)c2ccccc21)N(Cc1ccc(-c2ccc(C(F)(F)F)cc2)cc1)C1CCN(C2CCSCC2)CC1
inactive: inhibition [3] 0% | outcome [5] | outcome [6] | outcome [7] | outcome [8]
active: growth inhibition [1] 93% | inhibition [2] 97% | growth inhibition [4] 99%

Nc1nc(N)c2c(Cl)c(N3CCOCC3)ccc2n1
active: inhibition [2] 65% | growth inhibition [4] 96%
inactive: growth inhibition [1] 3% | inhibition [3] 1% | outcome [5] | outcome [6] | outcome [7] | outcome [8]

CCN(CC)CCOc1c(Cl)cc(Cl)cc1CNCCCNc1cc(=O)c2ccccc2[nH]1
inactive: growth inhibition [1] 6% | inhibition [2] 11% | inhibition [3] -1% | outcome [5] | outcome [6] | outcome [7] | outcome [8]
active: growth inhibition [4] 97%

CCCN(CCC)S(=O)(=O)c1ccc(C(=O)N2CCC(C(=O)OCC)CC2)cc1
active: growth inhibition [4] 98%
inactive: growth inhibition [1] 41% | inhibition [2] 26% | inhibition [3] 1% | outcome [5] | outcome [6] | outcome [7] | outcome [8]

Cc1cc(N2CCCC2)nc(/N=C(\N)Nc2cccc(C(F)(F)F)c2)n1
active: growth inhibition [1] 100% | growth inhibition [4] 101%
inactive: inhibition [2] 33% | inhibition [3] 1% | outcome [5] | outcome [6] | outcome [7] | outcome [8]

Cn1c(NC(=O)CCCCCNC(=O)c2ccc(O)c(-c3ccc(Cl)c(Cl)c3)c2)nc2ccccc21
active: growth inhibition [1] 55% | growth inhibition [4] 100%
inactive: inhibition [2] -6% | inhibition [3] 7% | outcome [5] | outcome [6] | outcome [7] | outcome [8]

CC(C)NCc1cccc(-c2ccc(NC(=O)c3cccc(C#N)c3)cc2)c1
inactive: inhibition [2] 22% | inhibition [3] 6% | outcome [5] | outcome [6] | outcome [7] | outcome [8]
active: growth inhibition [1] 95% | growth inhibition [4] 101%

Cc1[nH]c(C)c(-c2ccc(CCc3ccc(F)cc3F)cc2)c(=O)c1Br
active: growth inhibition [1] 98% | growth inhibition [4] 97%
inactive: inhibition [2] -5% | inhibition [3] -3% | outcome [5] | outcome [6] | outcome [7] | outcome [8]

Cc1cc(N(C)C)nc(Nc2ccc(NC(=O)C3CCCCC3)cc2)n1
inactive: inhibition [2] 3% | inhibition [3] -1% | outcome [5] | outcome [6] | outcome [7] | outcome [8]
active: growth inhibition [1] 68% | growth inhibition [4] 101%

— PubChem BioAssay
